TSHR antag: antagonists of human thyroid stimulating hormone receptor; P16473; TSHR-expressing cells, TSH-stimulated cAMP HTRF, 2 h; active compounds read low; activity change, negative = inhibition, % at 11.5 µM; hit rate 0.2% among 330,000;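 active = activity change below a set negative limit, meaning inhibition stronger than a set level, cut at about -70% in these data; inconclusive = activity change between two set negative limits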; also: % is scaled to controls: 0 for no effect and ±100 for the full control effect
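Inhibition of cAMP made by TSHR-expressing cells under TSH stimulation (4nM final, EC80; 2 h, 37 deg C) is quantified with a one-step lysis HTRF kit, anti-cAMP cryptate versus cAMP-d2.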
TRb SRC2 PPI: inhibitors of human thyroid hormone receptor beta-SRC2 interaction. TRbeta-SRC2 peptide binding, fluorescence polarization; receptor liganded with 1 µM T3. Potency, µM (doses to about 106 µM), without a hit: top-dose activity change, negative = inhibition, actives largely listed as inhibitors. hit rate 0.065% among 280,000. AID 1469;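 also: potency is read from the fitted curve at half-maximal effect; plate controls were bound peptide for no effect and peptide without receptor for full effect; nearly all actives have a fitted effect of over 50% in size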
Target sequence (P10828 whole entry, looked up): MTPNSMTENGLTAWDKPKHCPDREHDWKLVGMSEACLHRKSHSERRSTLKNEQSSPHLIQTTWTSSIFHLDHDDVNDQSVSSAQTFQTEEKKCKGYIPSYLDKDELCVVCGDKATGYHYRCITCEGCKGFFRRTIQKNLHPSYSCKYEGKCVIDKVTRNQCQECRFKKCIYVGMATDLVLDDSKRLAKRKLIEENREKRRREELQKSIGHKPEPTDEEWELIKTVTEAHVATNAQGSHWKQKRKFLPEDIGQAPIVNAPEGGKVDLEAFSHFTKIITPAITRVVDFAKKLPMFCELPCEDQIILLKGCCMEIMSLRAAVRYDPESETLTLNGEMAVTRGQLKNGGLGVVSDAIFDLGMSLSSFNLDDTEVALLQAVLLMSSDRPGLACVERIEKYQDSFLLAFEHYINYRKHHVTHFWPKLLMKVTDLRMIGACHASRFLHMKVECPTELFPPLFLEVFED
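Decrease in fluorescence polarization of 20 nM Texas Red SRC2 coactivator peptide flagged inhibition of its binding to 0.6 uM TRb LBD; 1 uM T3 included, incubation 5 hr, ex 555/em 632 nm.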
NPSR antagonist: antagonists of human neuropeptide S receptor cAMP signaling; Potency, µM (series often up to 38.3 µM), inactives show at the highest dose activity change, negative = inhibition, hits mostly inhibitors; hit rate 1% among 220,000; AID 1461; CHO-NPSR cells, cAMP TR-FRET, antagonist mode; also: potency is read from the fitted curve at half-maximal effect; % is scaled to controls: 0 for no effect and ±100 for the full control effect; nearly all actives have a fitted effect of over 50% in size
FBPA coupling cs: inhibits coupling enzyme system, counter-screen for aldolase hits; AID 2472; coupling enzyme system counterscreen, AmpLite Red fluorescence; activity change, negative = inhibition, % at 58.2 µM, hits read low; hit rate 0.67% among 290,000; in the data active = activity change below about -30%; also: % is scaled to controls: 0 for no effect and ±100 for the full control effect
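Coupling enzymes only (glyceraldehyde-3-phosphate) + compound, at 57.5 uM final, 10 min RT; add substrate/coupling/AmpLite Red mix, 20 min RT; fluorescence ex 525/em 598 nm. Actives flag coupling-system interference.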
TCR activator: activates T cell receptor signaling; primary human leukocytes, anti-CD3, IL-2 HTRF, 48 h; 330,000 tested, under 10 active; Potency, µM (highest dose often 9.22 µM), for inactives: at the highest dose activation of IL-2 secretion, usual class: activators; also: % of control where 0% means no effect
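Readout: HTRF IL-2, Eu-cryptate/d2 antibody pair, 320nm excitation, 665nm emission. Stimulus: a-CD3 beads, no co-stimulation. Cells: primary human leukocytes. Exposure: 48 hr with compound.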
TR SRC2 fluor cs: counter-screen for TRb-SRC2 inhibitors: fluorescence interference | TRb/SRC2 Texas Red total fluorescence interference | Potency, µM (top dose mostly 106 µM), inactives show at the top dose fluorescence change, negative = quenching | hit rate 0.29% among 280,000 | AID 1479; active = well fitted curve in either direction with a large enough effect; inconclusive = small, poorly fitted or top-dose-only effect; also: potency is read from the fitted curve at half-maximal effect; % is scaled to controls: 0 for no effect and ±100 for the full control effect
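Flags fluorescent or light-absorbing compounds by total fluorescence, S + 2P, at 555 nm excitation and 632 nm emission. Mixture: 20 nM Texas Red SRC2 peptide, 0.6 uM human TRb LBD, 1 uM T3, 5% DMSO; compound exposure 5 h at ambient temperature.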
* hit, by the source's call; ? = inconclusive; / = no result shown; ! = a repeat was not active; [ ] = another dose, or the depositor's remark. Most compounds without a hit are left out; they make up all but 1% or so of the library. Unless noted, calls follow the shape of the dose curve; as a rule, active = well fitted curve in the direction sought with a large enough effect; inconclusive = small, poorly fitted or top-dose-only effect, or another doubt; inactive = no such curve, though single readings can be large; an effect the other way counts as inactive or inconclusive.

SMILES	TSHR antag	TRb SRC2 PPI	NPSR antagonist	FBPA coupling cs	TCR activator	TR SRC2 fluor cs
CCOc1cc(CNc2ccc(N(C)C)cc2)cc(Br)c1OCC(=O)NC(C)(C)C	-76*	40µM*	10µM*	-37*	12%	45µM*[fluorescent]
CCCCCc1ccc(-c2ccc(Br)cc2)nc1	/	-1%	/	/	/	-1%
COC1=CC(=O)C=C(OC)C1=O	/	11%	/	-81*	-1%	0%
c1ccc(-n2cnc3cc(NCc4ccccn4)ccc32)cc1	-6	-3%	-8%[46.1 µM]	-8	-2%	1%
CCN(CC)c1nc(N)nc(NS(=O)(=O)c2ccc(Cl)cc2)n1	-14	1%	-13%[46.1 µM]	-33*	5%	-4%
FC(F)(F)c1ccc(/C=N/N2CCN(Cc3cccc4ccccc34)CC2)cc1	2	-12%	-4%[46.1 µM]	0	-8%	-3%
C=CCOc1c(Cl)cc(CNc2ccc(N(C)C)cc2)cc1OC	-108*	9%	5µM*	-79*	17%	-2%
COc1cc(/C=C2/CCC/C(=C\c3cc(O)c(OC)c(Cl)c3)C2=O)cc(Cl)c1O	-13	3%	7.9µM*	-1	1%	-2%
CCOc1c(Cl)cc(Cl)cc1CNCCSc1nnnn1C	/	-8%	/	/	/	8.9µM*[quencher]
Cn1c(=O)[nH]c(=O)n(C2CCCCC2)c1=O	/	-3%[201 µM]	/	/	/	0%[201 µM]
CCOc1ccc(N(CC(=O)OC)S(=O)(=O)c2ccc3c(c2)n(C)c(=O)c(=O)n3C)cc1	12	-4%	-7%[46.1 µM]	-1	-3%	2%
O=C(CSc1nc2c([nH]c3ccccc32)c(=O)n1-c1ccccc1)Nc1ccccc1C(F)(F)F	/	-4%	/	/	/	-4%
CCN1c2ccccc2N(C)C1(C)c1ccccc1 (configuration not stated)	3	?	-9%	-53*	2%[46.1 µM]	45µM*[fluorescent]
O=C1C(=O)c2ccccc2C(O)=C1c1ccccc1F	-23	-4%	13µM*	-1	13%	-5%
O=C1c2ccc(O)c(O)c2C(=O)c2c(O)ccc(O)c21	/	25µM*	/	-1	/	45µM*[fluorescent]
CC(C)Cn1c2c(c(O)c(C(=O)Nc3ncccc3O)c1=O)CCCC2	-9	5%	-19%[46.1 µM]	-37*	6%	0%
CN(C)CCCOc1ccc2c(c1)Sc1ccccc1CC2=O	37	-9%[53 µM]	-45%	-66*	13%[46.1 µM]	0%[53 µM]
Cc1nc2ccc(Cl)cc2nc(C)/c1=N\O	-10	-4%	-2%[46.1 µM]	-33*	-3%	-2%
c1ccc2c(c1)ccc1c3ccccc3ccc21	/	5%[201 µM]	/	/	/	1%[201 µM]
Cc1ccc(NC(=O)Cn2nc(C)n3cccc3c2=O)c(C)c1	/	-8%	/	/	/	-2%
Cc1[nH]c2ccc(C(C)C)cc2c1CC(=O)O	-2	4%	-2%	1	5%	-5%
Cc1cn(C)c(CC(=O)Nc2cccc(C#N)c2)c1C(=O)O	/	-2%	/	/	/	6%
COc1cc(NC(=O)CCc2c(C)nc3c4c(C)cc(C)nc4nn3c2C)cc(OC)c1	/	2%	/	/	/	1%
COc1ccc(NC(=O)Cn2c(=O)oc3cc(S(=O)(=O)N4CCC(C)CC4)ccc32)c(OC)c1	/	1%	/	/	/	-4%
Oc1ccc(NCc2ccc(OCc3ccccc3)cc2)cc1	-1	0%[11.2 µM]	/	-10	3%	-13%[11.2 µM]
SMILES	TSHR antag	TRb SRC2 PPI	NPSR antagonist	FBPA coupling cs	TCR activator	TR SRC2 fluor cs
CCN(CC)C(=O)Cn1c(=O)n(-c2ccccc2)c(=O)c2sccc21	-81*	-11%	9%	-5	-1%	-2%
C[Si](Cl)(Cl)[Si](C)(Cl)Cl	/	5%[201 µM]	/	/	/	1%[201 µM]
COc1cccc(NC(=O)C2CCCN(S(=O)(=O)c3ccc4[nH]c(=O)ccc4c3)C2)c1 (configuration not stated)	/	3%	/	/	/	-5%
CCCC(=O)Nc1ccc2c(c1)nc(CN1CCN(C(=O)OCC)CC1)n2C(C)C	/	-13%	/	/	/	100µM*[quencher]
O=C(O)c1cc(N=Nc2ccc([N+](=O)[O-])cc2)ccc1O	/	11%	/	/	/	-6%
CCC(=O)OC1(C)C(=O)C=C2C=C(C3CC3)OC=C2C1=O (configuration not stated)	/	2%	/	1	-2%	0%
Cc1ccc(CCNC(=O)CCn2nc(-c3ccc(Cl)cc3)ccc2=O)cc1	/	-5%	/	/	/	0%
O=[N+]([O-])c1ccc(Sc2cccc3cccnc23)cc1	-11	-1%	-16%[46.1 µM]	-42*	-69%	0%
CCOc1cc(CNc2ccc(N3CCCCC3)cc2)cc(Br)c1OCC(=O)NC(C)(C)C	-4	-20%	-50%	1	5%[46.1 µM]	2%
CCOC(=O)c1c(-c2ccc(OC)cc2)csc1NC(=O)CNCc1ccco1	-22	4%	?	-9	-2%	-2%
COc1ccc(NC(=O)/C(Cl)=C(/Cl)S(=O)Cc2ccccc2)cn1 (configuration not stated)	-39	3%	1.3µM*	2	0%	-4%
O=C(CSc1nc2cc(Cl)c(Cl)cc2[nH]1)c1ccc2c(c1)OCO2	-45	6%	26%	-5	1%	0%
O=S1(=O)N=C(N/N=C/c2ccccn2)c2ccccc21	0	10%	6%	-32*	-7%[46.1 µM]	-18%
Cc1oc(-c2ccc(Cl)cc2)nc1CN1CCCC(C(=O)NCCc2ccccc2)C1 (configuration not stated)	/	-8%	/	/	/	-3%
O=[N+]([O-])c1c(NCc2ccccc2)cc(N2CCc3ccccc3C2)c2nonc12	15	-17%	1%	-40*	-9%[46.1 µM]	-2%

Source: PubChem BioAssay
